Assay outcomes as filed in PubChem BioAssay.
Hits are enriched below; roughly 17% of the tested compounds scored in any of these assays.
TGFb SMAD3 inh = TGF-b pathway inhibition. HepG2 CAGA-GFP TGF-b/SMAD3 reporter, GFP fluorescence, 18 h; TGF-beta stimulated, 500 pg/mL final. Potency, µM (series often up to 46.1 µM), inactives show top-dose activity, negative = inhibition, most hits filed as inhibitors. 410,000 compounds, 1.2% hits. AID 588855; further: on the % scale 0 is the no-effect control and ±100 the full control effect; nearly all actives have a fitted effect of over 65% in size
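First, reporter cells (HEPG2 CAGA-GFP) rested 2 h at 37 degrees C. Next, compounds were pinned in and TGF-beta added to 500 pg/mL final. After 18 h, GFP was imaged per cell and summed per well.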
HepG2 tox = counter-screen for TGF-b inhibitors: cytotoxicity in HepG2 cells | HepG2 CAGA-GFP viability, ATP luminescence, 18 h | Potency, µM (top dose mostly 46.1 µM), inactives show at the highest dose activity change, negative = cytotoxicity, hits mostly cytotoxic | 410,000 compounds, 0.76% hits
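HepG2 CAGA-GFP cells (1000/well, DMEM with 1% FBS) received compound, then TGF-beta at 500 pg/mL final, and were incubated 18 hours at 37 degrees C. Viability was read by CellTiter-Glo luminescence. Media-only wells were set as complete cell-killing and DMSO as no toxicity.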
TDP1 cell noCPT = qHTS for Inhibitors of human tyrosyl-DNA phosphodiesterase 1 (TDP1): qHTS in cells in absence of CPT; DT40 Tdp1-/- hTDP1 cells, no CPT, ATP luminescence, 48 h; Potency, µM (highest dose often 46.2 µM), for the others: at the highest dose activity change, negative = growth inhibition, most hits filed as inhibitors; 420,000 compounds, 15% hits; further: on the % scale 0 is the no-effect control and ±100 the full control effect; nearly all actives have a fitted effect of over 55% in size
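Stably hTDP1-transfected Tdp1-null chicken DT40 cells were treated with library compounds minus camptothecin and grown for at least 48 hr at 37 °C, after which cellular ATP was quantified by luminescence.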
HT1080 IDH1KD tx = toxicity to HT-1080 IDH1 knockdown cells (counter line); Potency, µM (top dose mostly 46.1 µM), for the others: at the top dose activity, negative = toxicity, actives largely listed as cytotoxic; HT-1080 IDH1 knockdown viability, ATP luminescence, 48 h; 360,000 compounds, 2% hits;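 further: 0% = DMSO wells and -100% = cell-free medium wells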
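Luminescent ATP read-out (CellTiter-Glo, 10 min at room temperature) after 48 h compound exposure at 37 °C gave viability of IDH1-knockdown HT-1080 cells. Activity was normalised to DMSO and cell-free wells, then fitted as concentration-response curves.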
TDP1 cell CPT = DT40-hTDP1 cell growth loss with CPT; chicken DT40 Tdp1-/-;hTDP1 cells + 20 nM CPT, ATP luminescence, 48 h; 420,000 compounds, 12% hits; Potency, µM (doses to about 46.2 µM), without a hit: at the top dose activity change, negative = growth inhibition, actives largely listed as inhibitors; AID 686979; further: on the % scale 0 is the no-effect control and ±100 the full control effect; nearly all actives have a fitted effect of over 55% in size
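Chicken DT40 Tdp1-/- cells stably complemented with human TDP1 were seeded at 400 cells/well in medium containing 20 nM camptothecin, exposed to pin-transferred compounds, and grown at 37 °C for at least 48 hr. Viability was read as ATP luminescence.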
HT1080NT lethal = kills 2HG-producing HT-1080-NT fibrosarcoma cells | HT-1080-NT fibrosarcoma viability, CellTiter-Glo ATP luminescence, 48 h | 360,000 compounds, 1.6% hits | Potency, µM (doses to about 46.1 µM), for the others: at the top dose activity, negative = less viability, most hits filed as cytotoxic;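 further: NT is the 2HG producing partner of a matched IDH1 knockdown line; 0% = DMSO-treated cells and -100% = media-only wells without cells; nearly all actives have a fitted effect of over 55% in size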
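750 cells/well, RPMI + 5% FBS; 2 h settle, compound pin-transfer, 48 h at 37 degrees C. CellTiter-Glo 10 min RT, luminescence. Normalized to DMSO and media-only wells.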
Starred values were filed as active, the others as inactive; ? = inconclusive; · = not tested or not shown; [ ] = dose if it differs, or a comment. The call rests on the fitted dose curve; in most records, active means well fitted curve in the direction sought with a large enough effect; inconclusive means small, poorly fitted or top-dose-only effect, or another doubt; inactive means no such curve, though single readings can be large; an effect the other way counts as inactive or inconclusive. Potency means the concentration at half of the fitted maximal effect.

SMILES	TGFb SMAD3 inh	HepG2 tox	TDP1 cell noCPT	HT1080 IDH1KD tx	TDP1 cell CPT	HT1080NT lethal
CC(C)C(N)c1csc(Nc2ccc(C(=O)c3ccccc3)cc2)n1 (configuration not stated)	?	-11%	?	?	?	?
O=C(NCc1ccco1)c1cccnc1Cl	-27%	-7%	5%	6%	-1%	-1%
Cc1cc2c(cc1C)C(c1cccc(F)c1)CC(=O)N2 (configuration not stated)	-26%	-3%	16µM*	-22%	?	-17%
CCOc1cccc(CN(CC)CC2CCCN(CCc3cccc(OC)c3)C2)c1O (configuration not stated)	-19%	-37%	16µM*	-23%	?	-27%
OC[C@H]1O[C@@H](c2nc3ccc(-c4nc(-c5ccc(Br)cc5)no4)cc3[nH]2)C[C@@H]1O	7%	-29%	16µM*	18µM*	16µM*	18µM*
CCC(=O)N1CCc2cc(S(=O)(=O)NC(C(=O)NCCc3cccc(C)c3)C(C)C)ccc21 (configuration not stated)	-12%	-14%	-17%	·	-9%	·
CC(NC(=O)c1ccccc1F)C12CC3CC(CC(C3)C1)C2 (configuration not stated)	?	-17%	?	5%	21µM*	6%
CCCCN(CC)CCNC(=O)c1cc2c(=O)n(C)c3ccccc3c2s1	?	13µM*	23µM*	?	?	?
CC(=O)N/C(=N\c1nc(C)cc(C)n1)Nc1ccc2ccccc2c1	-11%	10%	?	17%	?	18%
Cc1ccc(-n2ccnc2SCC(=O)N(CC(C)C)C2CCS(=O)(=O)C2)c(C)c1 (configuration not stated)	-1%	-16%	18µM*	3%	?	-3%
CC(C)C[C@H]1CNC(=S)N1CC1CCCN1C[C@H](Cc1ccccc1)N1C[C@H](Cc2ccccc2)N(CC2CCCCC2)C1=S (some centres not stated)	4%	26%	?	?	?	-4%
O=C(c1ccc2c(c1)N(Cc1ccccc1F)C(=O)c1ccccc1S2(=O)=O)N1CCCC1	21%	-11%	23µM*	1%	?	1%
CCOC(=O)Cc1csc(SC(C)C(=O)NC2CCCCC2C)n1 (configuration not stated)	-22%	1%	-20%	7%	-5%	5%
N#Cc1ccccc1S(=O)(=O)N1CCN(C(=O)CN(Cc2ccco2)Cc2cccs2)CC1	-8%	-32%	16µM*	-2%	?	-5%
O=C(c1cccc(Cl)c1)N1CCCC(Cn2cc(C(=O)N3CCCC3)nn2)C1 (configuration not stated)	·	·	-13%	·	5%[9.04 µM]	·
Cc1ccc(NC(=O)COc2cccc(-n3cnnn3)c2)cc1[N+](=O)[O-]	6%	10%	?	-6%	?	-6%
O=C(NCc1ccccc1)c1ccc(C(=O)N(C2CCCCC2)C2CCCCC2)cc1	-15%	15%	?	-19%	23µM*	1%
c1cnc2c(OCc3cn4cccnc4n3)cccc2c1	-2%	-6%	29µM*	0%	-3%	-2%
c1csc(C2=NNC(=NC3CCCCC3)SC2)c1	17%	2%	23µM*	10%	?	-11%
COc1ccc(C(=O)CSc2nccn2C)c(OC)c1	-12%	-11%	9%	7%	5%	25%
Cc1ccc(CNC(=O)c2cc(Cl)cc(Cl)c2)n1C	-2%	-4%	21%	-4%	-11%	0%
CC(C)c1ccc(NC(=O)Cc2ccc(NC(=O)N3CCCCc4ccccc43)cc2)cc1	20%	-9%	21µM*	·	18µM*	·
